Source: PubChem
Rows were chosen to be rich in hits. Some 3.4% of all compounds tested hit in one or more screens of this group.
ADAM10 inh: inhibitors of human ADAM10; O14672; recombinant ADAM10, EDANS/DABCYL FRET peptide cleavage, 3 h; inhibition, % at 7 µM; 0.62% of 370,000 active;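 active = inhibition above a per-campaign cutoff equal to the mean of compounds falling between control-based bounds plus 3 SD, cut at about 20% in these data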
Target sequence (O14672 214-748 limits assumed): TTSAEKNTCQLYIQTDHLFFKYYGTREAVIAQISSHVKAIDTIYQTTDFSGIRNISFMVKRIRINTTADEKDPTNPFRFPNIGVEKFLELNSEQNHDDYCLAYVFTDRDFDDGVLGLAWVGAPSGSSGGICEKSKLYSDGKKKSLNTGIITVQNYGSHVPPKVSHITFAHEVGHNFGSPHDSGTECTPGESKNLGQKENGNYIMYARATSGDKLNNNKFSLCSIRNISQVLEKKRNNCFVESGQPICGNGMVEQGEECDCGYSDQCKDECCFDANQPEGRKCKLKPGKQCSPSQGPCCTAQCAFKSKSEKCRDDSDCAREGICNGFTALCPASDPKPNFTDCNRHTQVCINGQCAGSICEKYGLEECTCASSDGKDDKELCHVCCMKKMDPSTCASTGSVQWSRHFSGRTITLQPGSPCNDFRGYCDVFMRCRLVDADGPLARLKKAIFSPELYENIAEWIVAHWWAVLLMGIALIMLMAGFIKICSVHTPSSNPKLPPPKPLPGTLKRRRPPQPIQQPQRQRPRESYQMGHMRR
ADAM17 inh: inhibits human ADAM17. recombinant ADAM17, EDANS/DABCYL FRET peptide cleavage. inhibition, % at 6.95 µM. 0.83% of 370,000 active. AID 720648;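 active = inhibition above the mean of compounds lying between control limits plus 3 SD, set per campaign, cut at about 8.5% in these data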
sPLA2-III inh: Blocks human group III sPLA2 activity; inhibition, % at 12.2 µM; QFRET BODIPY PC-A2 liposome hydrolysis, fluorescence; 0.56% of 370,000 active; Q9NZ20; AID 743126;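 active = inhibition above mean plus 3 SD of compounds lying within the high and low control bounds, cut at about 19% in these data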
PLCb3 inh: PLC-beta3 (human) inhibition, primary screen; Purified PLC-beta3, fluorogenic substrate, fluorescence; 0.18% of 370,000 active; Q01970; inhibition, % at 12.2 µM; in the data active = inhibition above about 11%
PLCg1 inh: PLC-gamma1 (human) inhibition, primary screen; P19174; purified PLC-gamma1, fluorogenic substrate, fluorescence; inhibition, % at 12.2 µM; 0.84% of 370,000 active; in the data active = inhibition above about 9.5%
proKLK7 act: activates the human kallikrein-7 zymogen. 0.9% of 370,000 active. activation, % at 7 µM. AID 652039. P49862. purified proKLK7, EDANS-DABCYL substrate fluorescence; 100% is mature enzyme control, 0% vehicle;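 active = activation above the mean of all tested compounds plus 3 SD, computed per campaign excluding outliers beyond control limits, cut at about 13% in these data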
proKLK7 act conf: proKLK7 activation, confirmation | purified proKLK7, EDANS-DABCYL substrate fluorescence; scaled: vehicle 0, mature enzyme 100 | AID 686949 | shares compounds with proKLK7 act | activation, % at 7 µM | 68% of 3,200 active;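 active = activation, as change over the incubation, above the mean of all tested compounds plus 3 SD, cut at about 13% in these data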
EDANS interfere: optically interferes with EDANS-DABCYL signal, flagging KLK7 hits | shares compounds with proKLK7 act | EDANS-DABCYL substrate fluorescence interference, no enzyme, 4 h; solvent 0%, active enzyme control 100% | activation, % at 7 µM | 80% of 3,200 active;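 active = activation above the all-compound mean plus 3 SD, ignoring values outside control-based bounds, cut at about 4.8% in these data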;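 also: value is the 4 h activation minus the activation read at time zero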
K7 EDANS ctr: counter-screen for kallikrein-7 activators: EDANS-DABCYL interference, dose response | EDANS-DABCYL peptide fluorescence interference, no enzyme | 20% of 250 active | AID 720493 | EC50, µM | shares compounds with proKLK7 act;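 active = compounds that raise the fluorescence signal in this interference counterscreen, with EC50 at or below 10 µM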;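 also: intact quenched peptide substrate alone read at 355 nm excitation and 520 nm emission; signal is fluorescence gain from T0 to T4 after four hours at room temperature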
Each line names hits and unclear results; the compound was inactive in the other large screens (follow-up assays come after a bar, where shown).

COc1ccc(S(=O)(=O)NCCCN2CCCC2=O)c(OC)c1	none
Cc1ccccc1C(=O)N1CCN(c2ccc(NC(=O)c3ccco3)cc2Cl)CC1	none
COc1ccccc1Oc1coc2c(CN(C)C)c(O)ccc2c1=O	proKLK7 act 62 | proKLK7 act conf 63 | EDANS interfere 69
COCCN1Cc2cc(C(=O)OC)c3c(c2C1=O)c1ccccc1n3S(=O)(=O)c1ccc(C)cc1	none
N#CC(Sc1ccccn1)c1ccc(Cl)cc1 (stereo not drawn)	proKLK7 act 15.8 | proKLK7 act conf inactive | EDANS interfere 12.4
NC(=O)c1ccc(N=Cc2c(O)ccc3ccccc23)cc1	none
Nc1ccc(-c2nc3c(Cl)cc(N)cc3[nH]2)cc1	proKLK7 act 42 | proKLK7 act conf 79 | EDANS interfere 69
CN1C(=O)SC(Nc2cccc3ccccc23)C1=O (stereo not drawn)	proKLK7 act 74 | proKLK7 act conf 88 | EDANS interfere 85
CS(=O)(=O)c1ccc(-c2sc3cc4c(cc3c2C(=O)NN2CCOCC2)OCO4)cc1	proKLK7 act 43 | proKLK7 act conf 35 | EDANS interfere 28 | K7 EDANS ctr inactive
CCN(CC)Cc1c(O)ccc2c(=O)c(Oc3ccccc3OC)coc12	proKLK7 act 15 | proKLK7 act conf 44 | EDANS interfere 33 | K7 EDANS ctr 8.6
Oc1ccccc1C=Nc1ccccc1-c1nc2ccccc2[nH]1	proKLK7 act 77 | proKLK7 act conf inactive | EDANS interfere inactive
O=C(NCc1ccccc1)c1cc2ccc(O)cc2oc1=O	proKLK7 act 58 | proKLK7 act conf 69 | EDANS interfere 71
C/C(=N\NC(=O)CC#N)c1cc2ccc(O)cc2oc1=O	proKLK7 act 61 | proKLK7 act conf 46 | EDANS interfere 43
COc1ccc(/C=N/NC(=O)c2nc(Cl)c(Cl)c(N)c2Cl)cc1COc1ccccc1F	proKLK7 act 42 | proKLK7 act conf 59 | EDANS interfere 72
COc1ccc(C2C3=C(CCCC3=O)N(CC(=O)O)C3=C2C(=O)CCC3)cc1Cl	proKLK7 act 27 | proKLK7 act conf 26 | EDANS interfere 34
COC(=O)C1=CN(C2CC2)C=C(C(=O)OC)C1c1ccccc1OC	proKLK7 act 37 | proKLK7 act conf 78 | EDANS interfere 78
COc1cccc(Nc2nc3cc(OC)ccc3cc2C#N)c1	proKLK7 act 29 | proKLK7 act conf 56 | EDANS interfere 61
COC(=O)C1=C(C)N(Cc2cccc(C(F)(F)F)c2)C(=NCc2ccc3c(c2)OCO3)NC1c1cccc(Cl)c1 (stereo not drawn)	none
CCOc1ccc(S(=O)(=O)NN=C(C)c2cccnc2)cc1	none
CC(=O)Oc1ccc(-c2cc3c(OC(C)=O)cc(OC(C)=O)cc3oc2=O)cc1	proKLK7 act 80 | proKLK7 act conf 63 | EDANS interfere 72
CC(Oc1ccc(F)cc1)C(=O)Nc1cccc(S(=O)(=O)N(C)c2ccccc2)c1 (stereo not drawn)	none
CCN(CC)S(=O)(=O)c1cccc(C(=O)N[C@H](C(=O)OCC(N)=O)C(C)C)c1	none
O=C(O)CCC(=O)NN1C(=O)c2ccccc2NC1c1ccc(F)cc1 (stereo not drawn)	proKLK7 act 17.4 | proKLK7 act conf 37.9 | EDANS interfere 30.6 | K7 EDANS ctr inactive
C[C@]12c3[nH]c4cc(-c5ccco5)ccc4c3CCN1C(=O)[C@@H](CC(=O)NCCN1CCOCC1)C[C@@H]2C(=O)N1CCCCC1	proKLK7 act 134 | proKLK7 act conf 63 | EDANS interfere 61
O=C(NC1CCCC1)C1CCN(C(=O)c2ccc(-c3ccccc3)cc2)CC1	none
CCN1CC=C2C(C#N)=C(N)C(C#N)(C#N)C(CCc3ccccc3)C2C1 (stereo not drawn)	proKLK7 act 30 | proKLK7 act conf 15 | EDANS interfere 16
O=C(CNC(=O)OCc1ccccc1)Oc1ccc2ccc(=O)oc2c1	proKLK7 act 56 | proKLK7 act conf 183 | EDANS interfere 261
CCCN(C(=O)CSc1nc(C2CC2)n(-c2ccccc2)n1)C1CCS(=O)(=O)C1 (stereo not drawn)	none
COc1ccc(CNS(=O)(=O)c2cc(Br)ccc2Br)c(OC)c1	none
Cc1ccc2nc(-c3ccc(C#N)cc3)c(Cc3cccc(F)c3)n2c1	none
S=C(Nc1ccccc1)Nc1nc2ccccc2n1CCOc1ccc(Cl)cc1	none
CNCC(=O)N1CCN(c2ncc(C(F)(F)F)cc2Cl)CC1	none
CCOC(=O)c1c(NC(=S)Nc2ccc(Cl)cc2)sc2c1CCN(C)C2	proKLK7 act 18 | proKLK7 act conf 20 | EDANS interfere 21
Cc1cccc([C@@H]2[C@@H]3C(=O)N(Cc4ccccc4)C(=O)[C@@H]3[C@]3(Cc4ccc(Cl)cc4)C(=O)N(c4ccccc4)C(=O)N23)c1	none
COC(=O)[C@]12C[C@H](CC(=O)N3CCC(c4ccccc4)CC3)C(=O)N(Cc3cccc4ccccc34)C1=C[C@H](C(C)(C)C)O[C@@H]2C	none
CC(CC(=O)c1cccs1)CC(=O)c1cccs1	none
O=C(COc1ccc2c(-c3ccccc3)cc(=O)oc2c1)NCC1CCC(C(=O)O)CC1 (stereo not drawn)	none
Cc1cc(NS(=O)(=O)c2ccc(NC(=S)NC(=O)c3ccc(C(C)(C)C)cc3)cc2)no1	none
COc1ccc2ccc(=O)oc2c1	none
Cc1cccc(N2C(=O)CC(N(O)c3ccccc3)C2=O)c1 (stereo not drawn)	proKLK7 act 274 | proKLK7 act conf 349 | EDANS interfere 366
Cc1ccc(C)c(N(CC(=O)NC2CCCCC2)C(=O)CNC(=O)c2ccco2)c1	none
O=C(COC(=O)c1cc(=O)[nH]c2ccccc12)c1cccs1	none
c1ccc2c(c1)NC1(CCCC1)n1c-2nc2ccccc21	proKLK7 act 82 | proKLK7 act conf 61 | EDANS interfere 66
CCN(CC)CCCNc1oc(/C=C/c2ccccc2)nc1C#N	proKLK7 act 104 | proKLK7 act conf 28 | EDANS interfere 18 | K7 EDANS ctr inactive
CCOC(=O)C(CCc1ccccn1)c1ccccc1 (stereo not drawn)	none
O=C(c1ccco1)N1CCN(C(=O)c2cnn3c(C(F)(F)F)cc(-c4cccs4)nc23)CC1	proKLK7 act 25 | proKLK7 act conf inactive | EDANS interfere inactive
COc1cc(OC)c2ccc(=O)oc2c1	proKLK7 act 89.9 | proKLK7 act conf 49.2 | EDANS interfere 61.1
COc1ccc(-c2cc3ccc(OCC(C)=O)cc3oc2=O)cc1	proKLK7 act 27 | proKLK7 act conf inactive | EDANS interfere inactive
